This note sets out measurements from PubChem BioAssay (EPA / NIEHS).

Assay [1] can be described thus: BSK_BT_PBMCCytotoxicity: PBMC Cytotoxicity Assessment in the BioMAP Diversity Plus: BT Assay (AID 2284225).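 Further: PBMC viability measured by Alamar Blue dye reduction fluorescence.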 The settings on record: primary human B cells with PBMC. In a few lines: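 Primary human co-culture of B cells and PBMC, pre-dosed 1 h then activated with SEB and TSST-1. Cytotoxicity is taken from Alamar Blue dye reduction, added for 6 h at the end of a 90 h incubation.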

Read-out in assay [2]: Secreted IgG (sIgG), gene 3500
Briefly: BSK_BT_sIgG: BioMAP Diversity Plus: BT Assay for Secreted IgG (sIgG) Biomarker Activity (AID 2284226). The settings on record: primary human B cells with PBMC. In a few lines:
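Human B cell/PBMC co-culture; compound exposure 24 h; sIgG by ELISA; gain-of-signal fit vs DMSO baseline.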

Assay [3] is described as follows: BSK_BT_Bcell_Proliferation: Viability Assessment in the BioMAP Diversity Plus: BT Assay for B cell Proliferation (AID 2284227). The settings on record: primary human B cells with PBMC. Summed up:
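Human B cell/PBMC co-culture; test chemical added; 72 h; TCA fix (10%), 0.1% SRB stain, A560 for total protein as a proliferation read-out; positive-direction fit vs DMSO baseline.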

Read-out in assay [4]: Interleukin 6 (IL6), IL6 (gene 3569)
Description: BSK_BT_xIL6: BioMAP Diversity Plus: BT Assay for Interleukin 6 (IL6) Biomarker Activity (AID 2284228). The note with it: primary human B cells with PBMC. Summed up:
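Secreted IL-6 in the primary human B cell plus PBMC system, measured by Luminex at 24 h post-chemical, DMSO as baseline. Alamar Blue viability: 75,000 cells/well, chemical 1 h before SEB/TSST-1 (20 ng/mL each), 90 h, then 6 h dye.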

Read-out in assay [5]: Interleukin 17A (IL17A), IL17A (gene 3605)
Description: BSK_BT_xIL17A: BioMAP Diversity Plus: BT Assay for Interleukin 17A (IL17A) Biomarker Activity (AID 2284229). The note with it: primary human B cells with PBMC. In a few lines: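 Luminex xMAP quantification of secreted IL-17A after 24 h chemical exposure of a primary human B cell/PBMC co-culture. Signal increases fitted relative to DMSO negative control.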

Read-out in assay [6]: Tumor necrosis factor (Homo sapiens) (UniProt P01375)
Description: BSK_BT_xTNFa: BioMAP Diversity Plus: BT Assay for Tumor necrosis factor alpha (TNF-alpha) Biomarker Activity (AID 2284230). The note with it: primary human B cells with PBMC. Summed up: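 Read-out: Luminex xMAP quantitation of secreted TNF-alpha from a B cell/PBMC co-culture 24 h after compound addition. Signal analysed relative to DMSO vehicle, positive fitting direction.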

Read-out in assay [7]: Vascular cell adhesion molecule 1 (VCAM1), VCAM1 (gene 7412)
Briefly: BSK_MyoF_VCAM1: BioMAP Diversity Plus: MyoF Assay for Vascular cell adhesion molecule 1 (VCAM1) Biomarker Activity (AID 2284231). The note with it: primary human lung fibroblasts. Summed up: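 ELISA readout of VCAM-1 on human lung fibroblast cultures 24 hours after dosing, analyzed for signal gain relative to DMSO. Overt cytotoxicity was checked by sulforhodamine B total-protein staining in parallel cultures.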

“And” between values parts separate entries of the source, which are not always exact repeats. Equal values may be shown once. The source made the active and inactive calls. How the source made its calls: active means hit-call score of the fitted dose curve at least 0.9, where 1 is the maximum; inactive means score below 0.9.

Tumor necrosis factor (Homo sapiens), sequence (P01375 whole entry, looked up): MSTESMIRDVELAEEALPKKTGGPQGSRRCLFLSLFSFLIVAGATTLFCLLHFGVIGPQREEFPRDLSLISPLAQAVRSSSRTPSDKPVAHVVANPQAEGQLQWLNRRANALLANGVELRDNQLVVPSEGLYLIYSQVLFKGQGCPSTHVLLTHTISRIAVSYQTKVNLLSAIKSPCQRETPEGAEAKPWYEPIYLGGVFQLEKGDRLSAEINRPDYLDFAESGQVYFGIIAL

In the case of `FC(F)(F)C(F)(F)C(F)(F)C(F)(F)C(F)(F)C(F)(F)C(F)(F)Br`, the result in assay [1], in assay [2], in assay [3], in assay [4], in assay [5] and in assay [6] was inactive. Further, in assay [7], the result was inactive.

As to `O=C(CC(=O)C(F)(F)C(F)(F)F)C(F)(F)F`, the outcome in assay [1], in assay [2], in assay [3], in assay [4], in assay [5] and in assay [6] was inactive. Further, the result in assay [7] was inactive.

Regarding `OCC(F)(F)C(F)(F)C(F)(F)F`, the outcome in assay [1], in assay [2], in assay [3], in assay [4], in assay [5] and in assay [6] was inactive. Moreover, the result in assay [7] was inactive.

For the compound `C=CC(F)(F)C(F)(F)C(F)(F)C(F)(F)C(F)(F)C(F)(F)C(F)(F)C(F)(F)C=C`, the result in assay [1], in assay [2], in assay [3], in assay [4], in assay [5] and in assay [6] was inactive. For the same compound, the result in assay [7] was inactive.

In the case of `O[Si](c1ccccc1)(c1ccccc1)c1ccccc1`, the result in assay [1], in assay [4] and in assay [7] was inactive. Also, the AC50 in assay [2] is 14.1 µM (active); in assay [3], 27.3 µM (active); in assay [5], 28.9 µM (active); in assay [6] it was 38.2 µM (active).

For `C=CC(=O)OCC(F)(F)C(F)(F)C(F)(F)C(F)(F)COC(=O)C=C`, the AC50 in assay [1] is 11.3 µM (active) and 11.2 µM (active); in assay [2] it was 10.5 µM (active) and 7.38 µM (active); in assay [3], 13.7 µM (active) and 12 µM (active); in assay [4] it was 12.3 µM (active) and 10.4 µM (active); in assay [5], 7.14 µM (active) and 8.58 µM (active); in assay [6], 9.76 µM (active) and 9.35 µM (active). In assay [7], the AC50 was 9.29 µM (active) and 10.5 µM (active).

As to `FC(F)(F)C(F)(F)C(F)(F)CI`, the result in assay [1], in assay [2], in assay [3], in assay [4], in assay [5] and in assay [6] was inactive. Besides, the outcome in assay [7] was inactive.

As to `CCc1ccc(C(c2ccc(CC)cc2)C(Cl)Cl)cc1`, the AC50 in assay [1] is 31.1 µM (active); in assay [2], 14.7 µM (active); in assay [3], 31.7 µM (active); in assay [4], 27.8 µM (active); in assay [5], 28.8 µM (active); in assay [6], 28.5 µM (active). Besides, in assay [7], the AC50 was 14.1 µM (active).

Turning to `FC(F)(F)C(F)(F)C(F)(F)C(F)(F)CCI`, the outcome in assay [1], in assay [2], in assay [3], in assay [4], in assay [5] and in assay [6] was inactive. Moreover, the outcome in assay [7] was inactive.

`C=C(C)C(=O)OCCC(F)(F)C(F)(F)C(F)(F)C(F)(F)C(F)(C(F)(F)F)C(F)(F)F`: the result in assay [1], in assay [2], in assay [3], in assay [4], in assay [5] and in assay [6] was inactive. The outcome in assay [7] was inactive.

On to `FC1CC(F)(F)C(F)(F)C1(F)F` (stereo not drawn), for which the outcome in assay [1], in assay [2], in assay [3], in assay [4], in assay [5] and in assay [6] was inactive. In addition, the result in assay [7] was inactive.

Consider `CCc1c(Br)c(Br)c(Br)c(Br)c1Br`, for which the result in assay [1], in assay [2], in assay [3], in assay [4], in assay [5] and in assay [6] was inactive. Also, the concentration at half-maximal activity (AC50) in assay [7] is 20 µM (active).

Consider `O=S(=O)(O)C(F)(F)C(F)(F)C(F)(F)C(F)(F)C(F)(F)C(F)(F)C(F)(F)F`, for which the outcome in assay [1], in assay [2], in assay [3], in assay [4], in assay [5] and in assay [6] was inactive. For the same compound, the result in assay [7] was inactive.

Regarding `CCN(CC)c1ccc2c(C)cc(=O)oc2c1`, the outcome in assay [1], in assay [3], in assay [5], in assay [6] and in assay [7] was inactive. Further, the values for the AC50 in assay [2] and in assay [4] were 28.3 µM (active) and 10.9 µM (active), respectively.

For the compound `FC(F)(F)C(F)(F)C(F)(F)C(F)(F)C(F)(F)CCI`, the result in assay [1], in assay [2], in assay [3], in assay [4], in assay [5] and in assay [6] was inactive. Further, the outcome in assay [7] was inactive.

In the case of `CC(=O)Nc1ccc(N=Nc2cc(C)ccc2O)cc1`, the result in assay [1], in assay [3], in assay [5] and in assay [6] was inactive. Also, the AC50 in assay [2] is 9.61 µM (active); in assay [4], 0.016 µM (active); in assay [7], 20 µM (active).

For the compound `OCC(F)(F)C(F)(F)C(F)(F)C(F)F`, the result in assay [1], in assay [2], in assay [3], in assay [4], in assay [5] and in assay [6] was inactive. For the same compound, the result in assay [7] was inactive.

In the case of `FC(F)(Br)C(F)(F)C(F)(F)C(F)(F)C(F)(F)C(F)(F)Br`, the outcome in assay [1], in assay [2], in assay [3], in assay [4], in assay [5] and in assay [6] was inactive. For the same compound, the result in assay [7] was inactive.

As to `O=S(=O)(OCCOC(F)(F)F)C(F)(F)F`, the result in assay [1], in assay [2], in assay [3], in assay [4], in assay [5] and in assay [6] was inactive. In addition, the outcome in assay [7] was inactive.

One may read the AC50 as the midpoint of the concentration-response curve, whichever way the signal moves.
